Reference: PubChem BioAssay AID602143 (Vanderbilt Specialized Chemistry Center, 2011)
The source made the active and inactive calls. No stated cut-off is given here; in the data, active means remaining activity below about 50%; inactive means the rest.

The compounds below were run against Phospholipase D2 (Homo sapiens) (UniProt O14939) (assay: cellular phospholipase D2 activity inhibition – cell-based, HEK293, single concentration (AID 602143;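 further: tested at 200 nM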)). Details: HEK293 cellular PLD2 activity, percent of control; active compounds read low.
Sequence of Phospholipase D2 (Homo sapiens) (O14939 whole entry, looked up): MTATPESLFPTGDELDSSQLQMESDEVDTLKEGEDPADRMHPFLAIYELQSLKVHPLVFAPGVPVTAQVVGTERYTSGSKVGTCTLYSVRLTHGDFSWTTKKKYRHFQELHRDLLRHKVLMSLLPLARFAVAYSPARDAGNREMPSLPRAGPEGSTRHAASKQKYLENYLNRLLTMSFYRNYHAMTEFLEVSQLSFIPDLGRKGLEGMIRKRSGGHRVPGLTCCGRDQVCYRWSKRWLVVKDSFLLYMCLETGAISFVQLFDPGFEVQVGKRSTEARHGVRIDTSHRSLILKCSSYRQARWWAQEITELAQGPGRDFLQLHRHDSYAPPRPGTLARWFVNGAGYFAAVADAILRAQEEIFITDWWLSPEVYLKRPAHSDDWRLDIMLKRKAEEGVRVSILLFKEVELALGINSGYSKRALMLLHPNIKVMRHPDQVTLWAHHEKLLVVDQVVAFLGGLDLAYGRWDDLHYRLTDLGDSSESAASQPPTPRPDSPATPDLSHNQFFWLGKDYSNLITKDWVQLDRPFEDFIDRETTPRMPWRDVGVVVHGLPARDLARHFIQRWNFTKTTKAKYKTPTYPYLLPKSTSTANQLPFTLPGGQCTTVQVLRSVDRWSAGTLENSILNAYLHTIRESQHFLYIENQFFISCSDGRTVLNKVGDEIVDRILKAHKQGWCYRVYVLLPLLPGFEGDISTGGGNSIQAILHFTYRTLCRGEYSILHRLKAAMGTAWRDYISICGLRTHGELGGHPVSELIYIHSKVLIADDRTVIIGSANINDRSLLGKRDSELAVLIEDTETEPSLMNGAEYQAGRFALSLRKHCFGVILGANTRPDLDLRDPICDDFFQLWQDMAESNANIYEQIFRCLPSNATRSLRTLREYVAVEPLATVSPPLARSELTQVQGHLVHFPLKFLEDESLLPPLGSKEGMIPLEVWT
Sequence of Phospholipase D2 (Homo sapiens) (O14939 whole entry, looked up): as above
For O=C(NCCN1CCC(n2c(=O)[nH]c3cc(Cl)ccc32)CC1)c1ccc2ccccc2c1, the remaining activity was 63.9% (inactive).
For O=c1[nH]c2ccccc2n1C1CCN(CCNS(=O)(=O)c2ccc(Cl)cc2)CC1, the remaining activity was 115% (inactive).
For O=c1[nH]c2ccccc2n1C1CCN(CCNS(=O)(=O)c2ccc([N+](=O)[O-])cc2)CC1, the remaining activity was 80.3% (inactive).
With O=C(NCCN1CCN(c2ccncc2)CC1)c1ccccc1-c1ccccc1 the remaining activity was 83.2% (inactive).
O=C1c2ccccc2C(=O)N1CCCN1CCC(n2c(=O)[nH]c3ccccc32)CC1 was tested, and the remaining activity was 97.3% (inactive).
O=C(NCCN1CCC(n2c(=O)[nH]c3ccccc32)CC1)C1CCCCCC1 was tested, and the remaining activity was 104% (inactive).
For C[C@@H](CN1CCC(n2c(=O)[nH]c3ccccc32)CC1)NC(=O)c1cccnc1, the remaining activity was 97.3% (inactive).
In the case of O=C(NCCN1CC=C(n2c(=O)[nH]c3ccccc32)CC1)[C@H]1C[C@@H]1c1ccccc1, the remaining activity is reported as 114% (inactive).
In the case of NC1(CN2CCC(c3nc4ccccc4[nH]3)CC2)CCCC1 (tested in a mixture with another compound), the remaining activity is reported as 105% (inactive).
For COc1cccc(N2CCN(CCNC(=O)c3ccc(C)cc3)CC2)c1, the remaining activity was 97.6% (inactive).
In the case of O=c1[nH]c2ccccc2n1C1CCN(CCNC(=S)Nc2ccccc2F)CC1, the remaining activity is reported as 87.4% (inactive).
In the case of O=c1[nH]c2ccccc2n1C1CCN(CCNS(=O)(=O)c2ccccc2Br)CC1, the remaining activity is reported as 75.8% (inactive).
O=C(NCCN1CCC(n2c(=O)[nH]c3cc(I)ccc32)CC1)C1CC1c1ccccc1 (configuration not stated) was tested, and the remaining activity was 57.2% (inactive).
With CC(C)[C@@H](CN1CCC(n2c(=O)[nH]c3ccccc32)CC1)NC(=O)c1ccc(F)cc1 the remaining activity was 82% (inactive).
In the case of Cn1c(C(=O)NCCN2CCN(c3ccncc3)CC2)cc2ccccc21, the remaining activity is reported as 109% (inactive).
In the case of O=C(NCCN1CCN(c2ccncc2)CC1)c1cc2ccccc2s1, the remaining activity is reported as 90.5% (inactive).
With C=CCCCCCCCCC(=O)NCCN1CCC(n2c(=O)[nH]c3ccccc32)CC1 the remaining activity was 65.3% (inactive).
Cc1cc(C)c(S(=O)(=O)NCCN2CCC(n3c(=O)[nH]c4ccccc43)CC2)c(C)c1 was tested, and the remaining activity was 98.8% (inactive).
With Cn1c(=O)n(C2CCN(CCNC(=O)[C@H]3C[C@@H]3c3ccccc3)CC2)c2ccccc21 the remaining activity was 78.4% (inactive).
With O=C(NCCN1CCC(n2c(=O)[nH]c3ccccc32)CC1)Nc1cccc(OC(F)(F)F)c1 the remaining activity was 111% (inactive).
For O=C(NCCN1CC=C(n2c(=O)[nH]c3ccccc32)CC1)C1CC1c1ccccc1 (configuration not stated), the remaining activity was 28.2% (active).
For C[C@H](CN1CCC2(CC1)CNCc1ccccc12)NC(=O)c1ccc2ccccc2c1, the remaining activity was 110% (inactive).
In the case of C[C@@H](CN1CCC2(C=Cc3ccccc32)CC1)NC(=O)[C@H]1C[C@@H]1c1ccccc1, the remaining activity is reported as 87.1% (inactive).
In the case of C[C@@H](CN1CCC(c2nc3ccc(F)cc3[nH]2)CC1)NC(=O)[C@H]1CC1c1ccccc1 (some centres not stated), the remaining activity is reported as 92.5% (inactive).
For Cc1ccccc1NC(=S)NCCN1CCC(n2c(=O)[nH]c3ccccc32)CC1, the remaining activity was 145% (inactive).
In the case of O=C(NCCN1CCC2(CC1)CNc1ccccc12)C1CC1c1ccccc1 (configuration not stated), the remaining activity is reported as 91.2% (inactive).
O=C(NCCN1CCC2(C=Cc3ccccc32)CC1)c1ccc2ccccc2c1 was tested, and the remaining activity was 119% (inactive).
O=C(NCCN1CCC(n2c(=O)[nH]c3ccccc32)CC1)C(c1ccccc1)(c1ccccc1)c1ccccc1 was tested, and the remaining activity was 93.2% (inactive).
With O=C(NCCN1CCC(n2c(=O)[nH]c3ccccc32)CC1)Nc1ccccc1C(F)(F)F the remaining activity was 114% (inactive).
O=C(NCCN1CC=C(n2nnc3cc(C(F)(F)F)ccc32)CC1)c1cnc2ccccc2c1 was tested, and the remaining activity was 114% (inactive).
For O=C(CCCN1CCC(O)(c2ccc(Cl)cc2)CC1)c1ccc(F)cc1, the remaining activity was 107% (inactive).
With COc1cccc(N2CCN(CCNC(=O)c3ccc4ccccc4c3)CC2)c1 the remaining activity was 77.4% (inactive).
With C[C@@H](CN1CCC(n2c(=O)[nH]c3ccccc32)CC1)NC(=O)COc1ccccc1 the remaining activity was 88.2% (inactive).
O=C(NCCN1CCC(n2c(=O)[nH]c3ccccc32)CC1)c1cnc2ccccc2n1 was tested, and the remaining activity was 87.4% (inactive).
O=c1[nH]c2ccccc2n1C1CCN(CCNC(=S)Nc2cccc3ccccc23)CC1 was tested, and the remaining activity was 100% (inactive).
Nc1cccc(Cl)c1C(=O)NCCN1CCC(n2c(=O)[nH]c3ccccc32)CC1 was tested, and the remaining activity was 59.2% (inactive).
For O=C(NCCN1CCC2(CCc3ccccc32)CC1)[C@H]1C[C@@H]1c1ccccc1, the remaining activity was 99.8% (inactive).
